Screening data (PubChem BioAssay)
Many of the other results were omitted from the sample, so hits are more common in it than they were.
HSV replic up: HSV replication enhancement; HSV replication augmentation in cells, fold increase; hit rate 0.005% among 220,000; maximum fold increase; in the data active = maximum fold increase above about 1.5; inconclusive = no clear call, values can overlap the other calls; tested in PC3 cells
ROMK mod: human ROMK K+ channel modulation, primary screen; P48048; Tet-inducible ROMK, thallium flux fluorescence; actives lie on both sides; B-score at 10 µM; hit rate 2% among 130,000; AID 1918;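 active = signal ratio slope over the read window, or its plate-corrected B-score, at least 3 SD from the plate mean, either direction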;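 also: B-score of the F/F0 ratio slope over 7 to 12 s after thallium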
Target sequence (P48048 whole entry, looked up): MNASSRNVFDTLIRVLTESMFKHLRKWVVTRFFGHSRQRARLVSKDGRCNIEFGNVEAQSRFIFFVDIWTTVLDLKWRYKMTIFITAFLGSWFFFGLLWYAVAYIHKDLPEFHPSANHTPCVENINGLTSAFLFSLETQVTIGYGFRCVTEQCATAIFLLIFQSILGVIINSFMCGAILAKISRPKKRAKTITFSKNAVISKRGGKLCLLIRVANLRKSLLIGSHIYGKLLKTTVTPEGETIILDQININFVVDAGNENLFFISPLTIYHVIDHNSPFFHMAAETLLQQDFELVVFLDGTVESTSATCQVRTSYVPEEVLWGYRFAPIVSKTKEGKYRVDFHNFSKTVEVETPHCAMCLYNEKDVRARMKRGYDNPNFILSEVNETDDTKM
Ins promoter up: MIN6 insulin promoter up-regulation. MIN6 insulin promoter-GFP reporter, high-content imaging; stronger effect = higher value. z-score at 5 µM. hit rate 0.3% among 190,000. AID 1625;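 active = z-score above 3 at 5 µM with at least 500 cells counted in the well; inconclusive = wells under 500 cells, flagged as cytotoxic or low count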
Insulin prom inh: TRM-6 insulin promoter activity inhibition. TRM-6 cells (human fetal islet line), insulin promoter-eGFP reporter, imaging; reporter expression induced with tamoxifen. inhibition, % at 2 µM. hit rate 0.9% among 130,000;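 active = inhibition above the mean plus 3 SD, with well images judged a real hit on visual review, cut at about 60% in these data, passing the limit was not always enough; inconclusive = inhibition over the cutoff but images rejected on review; inactive = inhibition not above the cutoff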
TbHK1 inh: T. brucei hexokinase 1 inhibition. recombinant TbHK1, G6PDH-coupled NADH A340. inhibition, % at 10 µM. hit rate 0.11% among 220,000. AID 1430;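 active = inhibition of 50% or more in the single-dose primary screen; inactive = inhibition below 50%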
* = called active by the depositor; i = inactive; ? = inconclusive; nt = not tested or not shown.

SMILES | HSV replic up | ROMK mod | Ins promoter up | Insulin prom inh | TbHK1 inh
O=C(Nc1nnc(-c2ccc(Cl)cc2)o1)C1CCCCC1 | i | nt | 0.12 | nt | -0.4
Cc1ccccc1-c1nnc(Cc2ccccc2)o1 | i | -0.812 | 0.69 | 13.3 | -0.1
CCCCCc1ccc(-c2nnc(N)s2)cc1 | i | -0.35 | -0.13 | -12.2 | 2.4
C#C[C@]1(O)CC[C@H]2[C@@H]3[C@H](C)CC4=C(CCC(=O)C4)[C@H]3CC[C@@]21C | i | nt | nt | nt | nt
CCCCCCN=CC1=C(O)C(C(=O)OC)C(C)(C)CC1=O (stereo not given) | i | 0.831 | -0.84 | 93.1* | -3.0
CCCCC(=O)Nc1ccc2c(c1)nc1n2CCSC1 | i | -0.249 | 3.16* | nt | -7.1
CCN(CC)C(=O)c1sc2c(c1C)c(=O)n(-c1ccc(C)c(C)c1)c(=O)n2CC(=O)NCC1CCCO1 (stereo not given) | i | -0.286 | 0.1 | 83.3* | -6.3
CC1CCCN(C(=S)NC2CCCC2)C1 (stereo not given) | i | 0.402 | -2.92 | -11.8 | -0.9
Cc1cc(/C=N\NC(=O)COc2cccc3cccnc23)c(C)n1-c1ccccc1 | i | 0.0321 | -0.15 | -17.1 | -6.1
O=C(Nn1c(-c2ccccc2)nc2ccccc2c1=O)c1cccs1 | i | 0.736 | -0.02 | 20.0 | 6.1
O=C(NCCCn1ccnc1)c1cccc(S(=O)(=O)NCc2ccccc2)c1 | i | -0.0278 | 0.13 | -400.0 | -0.9
O=C(c1cc([N+](=O)[O-])ccc1N1CCCCC1)N1CCCC1 | i | nt | 0.58 | 45.2 | -4.4
CCCn1nnnc1SCC(=O)N1CCOCC1 | i | nt | -0.14 | 83.3* | 46.8
C=CCNC(=O)CSc1nnc(C(CC)N(C)C)n1C1CCCCC1 (stereo not given) | i | 0.92 | 0.48 | nt | -8.1
O=C(O)c1ccc(N=NNc2cccc([N+](=O)[O-])c2)cc1 | i | -0.125 | -0.41 | -64.3 | -4.4
CCOC(=O)C1CCCN(CC(=O)NC2=Nc3ccccc3N=C(C)C2c2ccccc2)C1 (stereo not given) | i | -2.06* | -0.21 | -68.8 | -11.9
Cn1c(C(=O)c2ccccc2[N+](=O)[O-])nc2ccccc21 | i | 0.892 | 1.09 | 80.0* | -22.5
O=C(Nc1ccc(Cl)cc1C(=O)NCC1CCCO1)c1ccco1 (stereo not given) | i | nt | -0.01 | 75.0* | 4.1
CCCc1cc(=O)[nH]c(SCC(=O)NCCCC(=O)OCC)n1 | i | nt | 3.15* | -10.8 | -3.9
CCNc1nc(Cl)nc(NCCOc2ccc(C)cc2)n1 | i | nt | -0.52 | 0.0 | 28.2
O=C(O)c1cc(-c2ccncc2)nc2ccc(F)cc12 | i | 0.403 | 3* | -11.8 | -6.2
COc1ccc(OCC(=O)Nc2ccc(S(=O)(=O)Nc3cc(C)nc(C)n3)cc2)cc1 | i | 1.22 | 3.12* | nt | 0.9
CCOC(=O)c1c(N2CCCCC2)c2ccccc2[nH]c1=O | i | -0.458 | 0.26 | 65.6* | -28.8
Cc1ccc(C)c(N(C)C(=O)c2cc3c(=O)[nH]c4ccc(C)cc4c3s2)c1 | i | -0.642 | -0.49 | nt | -21.9
COc1cccc(N=c2oc3ccccc3cc2-c2nc3ccccc3[nH]2)c1 | i | 0.327 | 0.02 | 83.3* | -22.0
SMILES | HSV replic up | ROMK mod | Ins promoter up | Insulin prom inh | TbHK1 inh
CCN(CC)CCCN1CC(O)=C(c2nc3ccccc3s2)C1=N | i | -2.13 | -0.89 | 65.7* | -41.4
COC(=O)Cc1ccc(NC(=S)N2CCN(c3cc(Cl)ccc3C)CC2)cc1 | i | nt | nt | -35.3 | -5.2
Cc1ccc(C)c(SCC(=O)NC(=O)Nc2ccc3c(c2)OCCO3)c1 | i | -1.05 | nt | 80.0* | -1.6
N#C/C(=C(/O)CCl)c1nc(-c2ccccc2)cs1 | i | nt | 1.09 | nt | -21.0
Cc1ccc2nc(N3C(=O)C(O)=C(C(=O)c4ccco4)C3c3cccs3)sc2c1 (stereo not given) | i | -2.56* | 0.99 | 30.0 | -8.3
Cc1cc([N+](=O)[O-])nn1CC(=O)N/N=C/c1ccc(O)cc1O | i | -0.0308 | nt | nt | -48.6
Cc1ccccc1C(=O)NC1CCN(C(=O)N2CCOCC2)CC1 | i | 1.36 | nt | 75.0* | -1.0
O=c1oc2c(CN3CCCCC3)c(O)ccc2cc1-c1nc2ccccc2[nH]1 | nt | nt | 3.57* | nt | nt
COc1ccc(-c2nc(SCC(=O)NCc3ccco3)c(-c3ccccc3)[nH]2)cc1OC | i | 1.8 | 0.8 | 72.4* | -6.2
O=C(Nc1nnc(-c2ccc(F)cc2)o1)c1cc(Cl)sc1Cl | i | 3.17* | 0.13 | -257.1 | 43.5
COc1ccccc1NC(=O)Nc1c(C)n(C)n(-c2ccccc2)c1=O | i | 1.13 | 0.29 | 100.0* | 0.1
O=C(COC(=O)c1ccc(NS(=O)(=O)c2ccc3c(c2)OCCO3)cc1)NC1CC1 | i | 1.57 | 0.09 | 91.7* | -9.7
CCCOc1ccc(C(=O)Nc2nc(C)c(Cc3ccc4c(c3)OCO4)s2)cc1 | i | 1.21 | -0.11 | -8.1 | 9.1
CC(C)C(NS(=O)(=O)c1cccc2nsnc12)C(=O)Nc1nccs1 (stereo not given) | i | 0.0318 | -0.53 | nt | -13.1
COc1cc(/C=C2\SC(=S)N(c3cccnc3)C2=O)ccc1O | 2.81* | nt | 0.04 | nt | -23.8
Cc1nc2ccc(S(=O)(=O)NCC(=O)N3CCCC(C)C3)cc2s1 (stereo not given) | i | 0.0774 | -0.35 | 72.7* | -3.7
CC(=O)NC1=NN(C(C)=O)C(c2ccc(F)cc2)S1 (stereo not given) | i | 0.717 | -0.09 | 83.3* | 2.3
CCc1c(C)sc(NC(=O)Cn2nc(C)c([N+](=O)[O-])c2C)c1C(N)=O | i | -2.12 | -0.23 | nt | -4.7
N/C(=N\OC(=O)CC(c1ccccc1)c1ccccc1)c1cccnc1 | i | -0.633 | -0.52 | -68.4 | -3.7
CN(C(=S)SCc1ccccc1)C1CCS(=O)(=O)C1 (stereo not given) | i | nt | -0.18 | -35.3 | -1.5
CCNc1ccc(S(=O)(=O)N(C)C)cc1NCC(=O)Nc1ccc(F)c(Cl)c1 | i | -2.39 | -1.09 | 17.6 | 21.9
Cc1cc(-c2nnc(CCC(=O)NC(Cc3ccccc3)c3ccccc3)o2)no1 (stereo not given) | i | 0.0114 | 0.14 | nt | -7.1
Cc1ccccc1CS(=O)(=O)c1nnc([C@H](Cc2ccccc2)NC(=O)OC(C)(C)C)o1 | i | -0.927 | 1.42 | 78.1* | -2.3
Cc1nn(C)cc1CNC(=O)C1C2CCC(O2)C1C(=O)O (stereo not given) | i | -0.0549 | 0.31 | nt | 2.8
CCCSc1nnc2n(C)c(=O)c3c4c(sc3n12)CCC4 | i | nt | -0.3 | nt | -1.4
SMILES | HSV replic up | ROMK mod | Ins promoter up | Insulin prom inh | TbHK1 inh
COc1ccccc1-n1nnnc1SCC(=O)NC1CCCC1 | i | nt | 0.28 | 30.0 | -4.3
C/C(=N\Nc1nc(C)cc(C)n1)c1ccc(N2CCOCC2)cc1 | i | 0.62 | -1.7 | 16.7 | -26.2
CCOC(=O)N1CCC(NC(=O)c2ccc3c(Cl)c4c(nc3c2)CCCC4)CC1 | i | -2.53* | 1.16 | -20.0 | -11.3
CCc1c(C(=O)NC2CCCCC2)[nH]c(C)c1C(C)=O | i | -0.76 | 3.85* | nt | 2.0
CC(C)c1nc(-c2ccccc2)c(-c2ccccc2)[nH]1 | i | -0.188 | -0.31 | 87.0* | 4.0
O=[n+]1c2c(n([O-])c3cc(F)c(N4CCCC4)cc31)CCC2 | ? | nt | nt | -11.4 | -13.9
CC(Sc1nnc(NC2CCCCC2)s1)C(=O)Nc1ccc2c(c1)C(=O)c1ccccc1C2=O (stereo not given) | i | -0.00379 | -0.27 | 8.1 | 9.4
